We go through 1 molecule from the supplement of paper PMC11732987, “Enantioselective OTUD7B fragment discovery through chemoproteomics screening and high-throughput optimisation” (Communications Chemistry, 2025).

Holding throughout (assay): log2 ratio of Biotin-Ahx-Ub-VS probe labelling (fragment/DMSO); higher = less target engagement (more negative = stronger competition), active = hit call of the paper (q ≤ 0.05, log2 ratio ≤ -1)
Common to all, as to settings: compound concentration: 200 uM; treatment time: 3 h

One experiment addresses T1, OTUD6B (UniProt Q8N6M0).
T1 sequence (whole entry): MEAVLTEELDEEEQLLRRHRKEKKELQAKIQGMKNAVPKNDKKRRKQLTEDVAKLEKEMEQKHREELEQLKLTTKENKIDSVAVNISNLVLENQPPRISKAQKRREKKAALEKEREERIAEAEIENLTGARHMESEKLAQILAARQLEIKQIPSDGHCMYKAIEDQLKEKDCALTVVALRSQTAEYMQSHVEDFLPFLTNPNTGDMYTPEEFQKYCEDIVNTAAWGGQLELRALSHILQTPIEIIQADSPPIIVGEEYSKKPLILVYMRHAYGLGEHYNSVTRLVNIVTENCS
An outline of the steps:
(§1)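 HEK293T lysate, 495 µg per sample in Tris/CHAPS/IGEPAL buffer with protease inhibitors, was treated in triplicate with fragment at 200 µM or vehicle for 3 h and then with Biotin-Ahx-Ub-VS at 0.5 µM final for 1 h. Labelled DUBs were NeutrAvidin-enriched, digested with LysC and trypsin, and run by diaPASEF LC-MS/MS. Spectronaut label-free quantities were global-median-normalised, and values are average log2 fragment/vehicle ratios by unpaired t-test on proteins with ≥2 unique peptides.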

The next experiment deals with T2, OTUD7B (UniProt Q6GQQ9).
T2 sequence (whole entry): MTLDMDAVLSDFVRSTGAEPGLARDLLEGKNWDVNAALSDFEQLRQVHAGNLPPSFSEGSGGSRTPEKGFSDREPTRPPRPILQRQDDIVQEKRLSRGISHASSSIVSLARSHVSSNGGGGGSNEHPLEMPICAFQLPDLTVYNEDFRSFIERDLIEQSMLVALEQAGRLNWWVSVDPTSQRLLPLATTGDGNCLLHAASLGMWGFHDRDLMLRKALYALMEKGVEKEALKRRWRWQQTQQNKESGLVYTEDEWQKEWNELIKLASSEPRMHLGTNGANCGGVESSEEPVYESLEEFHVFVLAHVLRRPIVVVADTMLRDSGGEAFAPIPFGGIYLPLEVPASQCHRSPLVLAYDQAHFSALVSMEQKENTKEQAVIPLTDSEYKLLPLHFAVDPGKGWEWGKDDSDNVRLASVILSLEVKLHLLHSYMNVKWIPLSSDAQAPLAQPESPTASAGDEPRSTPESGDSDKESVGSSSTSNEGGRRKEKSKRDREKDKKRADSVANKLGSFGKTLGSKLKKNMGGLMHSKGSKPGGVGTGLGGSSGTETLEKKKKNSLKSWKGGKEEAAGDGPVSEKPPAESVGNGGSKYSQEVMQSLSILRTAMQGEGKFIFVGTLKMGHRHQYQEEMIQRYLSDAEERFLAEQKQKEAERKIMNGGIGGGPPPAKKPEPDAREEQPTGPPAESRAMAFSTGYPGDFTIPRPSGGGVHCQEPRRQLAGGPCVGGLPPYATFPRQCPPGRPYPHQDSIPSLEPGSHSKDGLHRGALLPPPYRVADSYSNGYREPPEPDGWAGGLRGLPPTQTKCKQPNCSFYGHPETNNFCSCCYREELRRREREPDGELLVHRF
Summed up: as §1

In a further experiment the target is PRPF8 (UniProt Q6P2Q9). Summed up: as §1
The target in a further experiment is T3, PSMD7 (UniProt P51665).
T3 sequence (whole entry): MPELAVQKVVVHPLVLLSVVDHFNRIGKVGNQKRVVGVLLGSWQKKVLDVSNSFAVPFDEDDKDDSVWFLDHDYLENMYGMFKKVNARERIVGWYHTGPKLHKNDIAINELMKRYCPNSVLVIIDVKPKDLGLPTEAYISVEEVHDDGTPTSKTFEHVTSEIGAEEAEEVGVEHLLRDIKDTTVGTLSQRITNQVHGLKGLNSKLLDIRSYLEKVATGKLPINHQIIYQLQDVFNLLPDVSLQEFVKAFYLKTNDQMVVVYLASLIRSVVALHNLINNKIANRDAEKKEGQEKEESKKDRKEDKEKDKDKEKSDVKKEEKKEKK
Summed up: as §1

A further experiment addresses UCHL1 (UniProt P09936). Summed up: as §1
Another experiment deals with T4, UCHL3 (UniProt P15374).
T4 sequence (whole entry): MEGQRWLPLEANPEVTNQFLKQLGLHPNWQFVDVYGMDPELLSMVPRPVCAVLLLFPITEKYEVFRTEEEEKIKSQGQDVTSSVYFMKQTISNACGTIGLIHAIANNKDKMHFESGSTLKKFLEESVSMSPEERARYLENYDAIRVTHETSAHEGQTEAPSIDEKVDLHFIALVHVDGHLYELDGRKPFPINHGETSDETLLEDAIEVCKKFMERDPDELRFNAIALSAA
Summed up: as §1

The next experiment addresses T5, UCHL5 (UniProt Q9Y5K5).
T5 sequence (whole entry): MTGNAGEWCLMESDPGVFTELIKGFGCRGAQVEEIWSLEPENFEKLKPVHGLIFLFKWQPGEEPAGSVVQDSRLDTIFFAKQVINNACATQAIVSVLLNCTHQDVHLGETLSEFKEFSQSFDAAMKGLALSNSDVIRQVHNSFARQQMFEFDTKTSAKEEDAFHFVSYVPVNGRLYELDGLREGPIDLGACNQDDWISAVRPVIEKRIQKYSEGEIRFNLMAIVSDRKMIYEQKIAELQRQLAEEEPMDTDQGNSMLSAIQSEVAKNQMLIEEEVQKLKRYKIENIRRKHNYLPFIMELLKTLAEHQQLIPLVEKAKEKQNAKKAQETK
An outline of the steps: as §1

The next experiment addresses USP10 (UniProt Q14694). Summed up:
as §1

The target in another experiment is T6, USP15 (UniProt Q9Y4E8).
T6 sequence (whole entry): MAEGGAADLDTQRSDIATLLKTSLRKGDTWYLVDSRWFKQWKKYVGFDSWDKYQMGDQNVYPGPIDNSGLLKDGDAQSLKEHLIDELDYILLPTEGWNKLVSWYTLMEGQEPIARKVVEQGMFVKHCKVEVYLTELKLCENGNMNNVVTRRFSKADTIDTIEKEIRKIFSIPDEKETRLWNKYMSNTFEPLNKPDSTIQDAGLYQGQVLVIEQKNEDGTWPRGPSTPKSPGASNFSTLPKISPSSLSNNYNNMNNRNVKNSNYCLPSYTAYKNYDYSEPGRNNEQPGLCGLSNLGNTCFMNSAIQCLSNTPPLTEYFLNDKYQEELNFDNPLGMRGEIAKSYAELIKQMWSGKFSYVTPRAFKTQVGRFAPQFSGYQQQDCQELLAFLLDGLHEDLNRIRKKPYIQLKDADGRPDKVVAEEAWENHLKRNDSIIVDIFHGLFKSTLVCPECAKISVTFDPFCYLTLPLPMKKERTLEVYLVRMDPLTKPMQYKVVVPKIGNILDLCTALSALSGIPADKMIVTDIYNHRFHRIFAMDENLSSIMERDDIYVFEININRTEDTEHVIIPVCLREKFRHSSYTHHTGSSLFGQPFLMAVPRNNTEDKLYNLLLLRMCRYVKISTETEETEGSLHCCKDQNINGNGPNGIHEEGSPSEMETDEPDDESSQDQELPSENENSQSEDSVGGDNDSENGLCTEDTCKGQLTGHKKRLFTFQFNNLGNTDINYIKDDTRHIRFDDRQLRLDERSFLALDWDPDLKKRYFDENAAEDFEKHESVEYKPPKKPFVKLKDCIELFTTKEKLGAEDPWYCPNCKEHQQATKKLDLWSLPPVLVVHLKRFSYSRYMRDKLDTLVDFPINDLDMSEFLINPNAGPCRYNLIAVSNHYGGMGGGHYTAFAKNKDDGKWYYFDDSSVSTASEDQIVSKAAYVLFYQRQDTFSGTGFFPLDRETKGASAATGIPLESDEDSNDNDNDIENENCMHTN
An outline of the steps:
as §1

The next experiment concerns the target USP16 (UniProt Q9Y5T5). An outline of the steps:
as §1

Unmarked numbers belong to inactive results.

Sequence of UCHL1 (P09936 whole entry, looked up): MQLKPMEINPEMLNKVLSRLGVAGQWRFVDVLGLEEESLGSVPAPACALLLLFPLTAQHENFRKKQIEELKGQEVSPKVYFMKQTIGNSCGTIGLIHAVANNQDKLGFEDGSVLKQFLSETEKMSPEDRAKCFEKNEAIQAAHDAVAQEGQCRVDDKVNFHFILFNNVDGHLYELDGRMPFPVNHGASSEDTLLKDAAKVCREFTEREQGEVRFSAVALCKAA
Sequence of USP10 (Q14694 whole entry): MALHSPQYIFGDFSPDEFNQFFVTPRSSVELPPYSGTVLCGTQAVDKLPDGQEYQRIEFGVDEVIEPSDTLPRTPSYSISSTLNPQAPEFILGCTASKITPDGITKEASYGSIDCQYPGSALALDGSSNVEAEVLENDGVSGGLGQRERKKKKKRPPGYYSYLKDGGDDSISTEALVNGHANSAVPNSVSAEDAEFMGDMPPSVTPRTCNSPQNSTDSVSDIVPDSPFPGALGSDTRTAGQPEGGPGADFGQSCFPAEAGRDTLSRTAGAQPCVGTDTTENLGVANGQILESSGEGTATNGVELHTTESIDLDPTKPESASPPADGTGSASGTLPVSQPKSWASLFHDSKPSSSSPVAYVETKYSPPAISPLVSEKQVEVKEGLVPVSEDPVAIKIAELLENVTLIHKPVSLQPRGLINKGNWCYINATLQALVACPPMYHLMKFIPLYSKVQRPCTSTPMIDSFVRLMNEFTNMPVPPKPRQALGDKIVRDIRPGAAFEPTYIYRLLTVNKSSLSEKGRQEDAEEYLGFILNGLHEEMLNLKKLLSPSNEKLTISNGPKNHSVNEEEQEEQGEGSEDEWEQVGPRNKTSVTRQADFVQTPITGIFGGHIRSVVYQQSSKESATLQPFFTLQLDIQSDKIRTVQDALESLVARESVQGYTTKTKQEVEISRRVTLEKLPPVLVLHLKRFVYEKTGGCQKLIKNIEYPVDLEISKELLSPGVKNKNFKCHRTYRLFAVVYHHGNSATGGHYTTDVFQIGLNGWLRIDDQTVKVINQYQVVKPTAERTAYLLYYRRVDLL
Sequence of USP16 (Q9Y5T5 whole entry, looked up): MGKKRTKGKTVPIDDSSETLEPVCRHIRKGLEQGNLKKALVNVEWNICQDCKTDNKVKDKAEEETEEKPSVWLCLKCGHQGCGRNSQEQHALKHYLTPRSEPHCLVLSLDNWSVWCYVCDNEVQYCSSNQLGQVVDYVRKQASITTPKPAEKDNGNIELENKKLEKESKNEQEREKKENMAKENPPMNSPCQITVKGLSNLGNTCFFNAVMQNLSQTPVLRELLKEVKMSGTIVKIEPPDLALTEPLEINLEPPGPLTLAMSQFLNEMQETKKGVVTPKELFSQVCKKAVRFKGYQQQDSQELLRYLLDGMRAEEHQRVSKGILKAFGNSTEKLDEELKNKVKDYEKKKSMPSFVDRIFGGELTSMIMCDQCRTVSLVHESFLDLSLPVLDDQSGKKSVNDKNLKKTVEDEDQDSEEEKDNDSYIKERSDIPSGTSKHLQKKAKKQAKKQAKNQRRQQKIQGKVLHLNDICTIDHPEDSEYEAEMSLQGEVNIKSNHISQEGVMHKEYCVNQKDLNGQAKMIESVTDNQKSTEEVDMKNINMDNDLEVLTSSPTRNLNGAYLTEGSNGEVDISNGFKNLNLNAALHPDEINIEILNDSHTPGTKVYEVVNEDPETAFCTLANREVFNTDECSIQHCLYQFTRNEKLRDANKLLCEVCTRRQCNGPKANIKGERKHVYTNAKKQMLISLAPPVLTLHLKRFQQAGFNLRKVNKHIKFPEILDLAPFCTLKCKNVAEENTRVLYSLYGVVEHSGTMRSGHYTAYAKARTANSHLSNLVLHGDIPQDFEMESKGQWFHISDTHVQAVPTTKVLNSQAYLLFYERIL

As to `CC1CCc2onc(CNC(=O)CCl)c2C1` (stereo not given), the “log2 ratio of Biotin-Ahx-Ub-VS probe labelling” value with OTUD6B was -0.0903; with OTUD7B, -0.588; with PRPF8, -0.225; in the experiment with PSMD7 it was -0.0595; with UCHL1 it was -1.33 (active); with UCHL3, 0.123. The “log2 ratio of Biotin-Ahx-Ub-VS probe labelling” value with UCHL5 was -0.175; with USP10 it was -0.0579; with USP15, -0.0914; in the experiment with USP16, 0.406.
